Measured values published in PMC7862700, “An all-to-all approach to the identification of sequence-specific readers for epigenetic DNA modifications on cytosine”.

How the values were obtained:
Assay in all cases: DAPPL (digital affinity profiling via proximity ligation, sequencing); 10 mM Tris-HCl pH 7.5, 50 mM NaCl, 1 mM DTT, 4% glycerol, room temperature, 30 min; GST-TFs on glutathione beads, 16-mer random dsDNA library, 0.1% formaldehyde crosslink after washing; high values mean tight binding
ELK1 = target: T1, ELK1 (Homo sapiens, UniProt P19419 1-428); details: protein: recombinant; tags: N-terminal GST; dsDNA, one strand shown
T1 sequence: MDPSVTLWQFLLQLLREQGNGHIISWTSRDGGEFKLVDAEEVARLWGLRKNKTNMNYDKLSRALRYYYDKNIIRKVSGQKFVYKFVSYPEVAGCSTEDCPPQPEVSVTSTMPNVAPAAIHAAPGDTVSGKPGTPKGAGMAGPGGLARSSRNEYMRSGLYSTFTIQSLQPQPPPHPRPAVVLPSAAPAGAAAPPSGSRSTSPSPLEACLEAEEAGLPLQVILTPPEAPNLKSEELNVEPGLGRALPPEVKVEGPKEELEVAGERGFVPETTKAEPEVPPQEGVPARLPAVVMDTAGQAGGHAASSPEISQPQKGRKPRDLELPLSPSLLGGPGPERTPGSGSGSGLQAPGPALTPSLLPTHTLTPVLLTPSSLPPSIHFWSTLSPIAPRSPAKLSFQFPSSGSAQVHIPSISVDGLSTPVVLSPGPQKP
Summary of the method: (§1)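 Sequencing on an Illumina NextSeq500 followed washing, crosslinking with 0.1% formaldehyde, proximity ligation (BsaI/T4 ligase, 1 h, 37 °C) and PCR amplification of pools that had been incubated for 30 min at room temperature with 200 nmole of a random double-stranded 16-mer DNA library in Tris/NaCl/DTT/glycerol buffer. Each pool held DNA-barcoded human transcription factors, expressed in yeast as GST fusions and captured on glutathione beads, plus a tag-only sample. Binding signal is a hexamer's read frequency for a factor divided by its frequency in the tag-only sample.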

EHF = target: T2, EHF (Homo sapiens, UniProt Q9NZC4 1-300); details: protein: recombinant; tags: N-terminal GST; dsDNA, one strand shown
T2 sequence: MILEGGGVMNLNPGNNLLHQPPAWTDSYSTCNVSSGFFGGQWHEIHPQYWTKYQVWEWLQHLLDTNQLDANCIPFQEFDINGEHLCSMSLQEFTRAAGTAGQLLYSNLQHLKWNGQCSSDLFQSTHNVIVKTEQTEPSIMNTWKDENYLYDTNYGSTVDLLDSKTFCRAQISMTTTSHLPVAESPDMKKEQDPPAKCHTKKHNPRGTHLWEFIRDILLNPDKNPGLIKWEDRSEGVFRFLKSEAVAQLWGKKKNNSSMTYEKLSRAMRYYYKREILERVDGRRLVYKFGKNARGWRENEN
Summary of the method: as §1

SPI1 = SPI1 (Homo sapiens, UniProt P17947 1-270); details: protein: recombinant; tags: N-terminal GST; dsDNA, one strand shown
Summary of the method: as §1

ELK3 = target: T3, ELK3 (Homo sapiens, UniProt P41970 1-407); details: protein: recombinant; tags: N-terminal GST; dsDNA, one strand shown
T3 sequence: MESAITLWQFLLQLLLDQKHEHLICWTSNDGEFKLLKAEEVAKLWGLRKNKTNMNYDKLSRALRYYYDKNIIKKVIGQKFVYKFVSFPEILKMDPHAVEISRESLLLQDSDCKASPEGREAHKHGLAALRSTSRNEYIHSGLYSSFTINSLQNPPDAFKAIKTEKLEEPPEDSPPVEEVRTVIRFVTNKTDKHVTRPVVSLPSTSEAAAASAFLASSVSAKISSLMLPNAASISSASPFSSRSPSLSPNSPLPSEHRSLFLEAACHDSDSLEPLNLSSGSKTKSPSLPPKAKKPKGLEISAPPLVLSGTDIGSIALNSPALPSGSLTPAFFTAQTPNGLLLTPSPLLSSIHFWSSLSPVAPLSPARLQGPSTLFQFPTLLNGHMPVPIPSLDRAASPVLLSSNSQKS
Summary of the method: as §1

HSF1 = HSF1 (Homo sapiens, UniProt Q00613 1-529); details: protein: recombinant; tags: N-terminal GST; chain copies: 3; dsDNA, one strand shown
Chain of HSF1 (Q00613 whole entry): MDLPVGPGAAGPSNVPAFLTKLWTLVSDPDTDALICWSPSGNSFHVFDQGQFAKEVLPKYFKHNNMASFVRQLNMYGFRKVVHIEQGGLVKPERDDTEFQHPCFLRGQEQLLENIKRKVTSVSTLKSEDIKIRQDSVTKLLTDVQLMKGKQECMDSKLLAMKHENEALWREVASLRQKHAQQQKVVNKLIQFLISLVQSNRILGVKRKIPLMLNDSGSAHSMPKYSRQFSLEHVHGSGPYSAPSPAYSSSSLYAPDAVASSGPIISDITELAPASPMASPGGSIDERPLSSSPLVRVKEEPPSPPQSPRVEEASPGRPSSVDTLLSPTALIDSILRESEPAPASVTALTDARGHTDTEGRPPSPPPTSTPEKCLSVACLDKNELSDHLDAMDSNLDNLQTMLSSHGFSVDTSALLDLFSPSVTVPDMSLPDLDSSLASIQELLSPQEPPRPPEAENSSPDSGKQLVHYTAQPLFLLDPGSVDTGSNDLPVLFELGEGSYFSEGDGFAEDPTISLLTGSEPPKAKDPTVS
Summary of the method: as §1

ELF4 = ELF4 (Homo sapiens, UniProt Q99607 1-663); details: protein: recombinant; tags: N-terminal GST; dsDNA, one strand shown
Chain of ELF4 (Q99607 whole entry): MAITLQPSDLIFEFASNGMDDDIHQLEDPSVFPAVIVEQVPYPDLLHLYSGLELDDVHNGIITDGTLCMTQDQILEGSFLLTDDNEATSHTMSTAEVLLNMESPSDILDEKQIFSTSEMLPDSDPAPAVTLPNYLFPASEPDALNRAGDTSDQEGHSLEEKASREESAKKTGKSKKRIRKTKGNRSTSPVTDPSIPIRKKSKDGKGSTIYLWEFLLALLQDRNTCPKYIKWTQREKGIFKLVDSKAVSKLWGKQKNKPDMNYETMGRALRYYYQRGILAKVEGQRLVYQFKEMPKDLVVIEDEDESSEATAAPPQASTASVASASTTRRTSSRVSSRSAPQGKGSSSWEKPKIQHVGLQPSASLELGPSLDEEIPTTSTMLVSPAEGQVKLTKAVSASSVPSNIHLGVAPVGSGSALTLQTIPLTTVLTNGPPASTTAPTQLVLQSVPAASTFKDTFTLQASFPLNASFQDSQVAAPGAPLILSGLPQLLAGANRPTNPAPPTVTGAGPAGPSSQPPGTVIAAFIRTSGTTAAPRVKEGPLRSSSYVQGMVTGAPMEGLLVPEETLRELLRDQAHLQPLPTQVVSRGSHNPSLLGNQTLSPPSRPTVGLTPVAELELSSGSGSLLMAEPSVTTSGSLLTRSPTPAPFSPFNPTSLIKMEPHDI
Summary of the method: as §1

ELK4 = target: T4, ELK4 (Homo sapiens, UniProt P28324-2 1-405); details: protein: recombinant; tags: N-terminal GST; dsDNA, one strand shown
T4 sequence: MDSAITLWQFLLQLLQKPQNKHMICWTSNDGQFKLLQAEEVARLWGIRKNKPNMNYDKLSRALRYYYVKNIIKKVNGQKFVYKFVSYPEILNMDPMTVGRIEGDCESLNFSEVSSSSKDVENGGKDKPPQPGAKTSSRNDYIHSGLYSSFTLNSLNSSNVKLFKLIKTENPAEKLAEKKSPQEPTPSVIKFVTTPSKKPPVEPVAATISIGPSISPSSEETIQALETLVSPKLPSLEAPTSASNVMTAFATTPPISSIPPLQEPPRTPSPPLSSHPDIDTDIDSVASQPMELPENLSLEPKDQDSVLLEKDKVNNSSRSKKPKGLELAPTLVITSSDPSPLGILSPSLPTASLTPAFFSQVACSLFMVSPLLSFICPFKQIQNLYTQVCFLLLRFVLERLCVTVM
Summary of the method: as §1

CRX = CRX (Homo sapiens, UniProt O43186 1-299); details: protein: recombinant; tags: N-terminal GST; dsDNA, one strand shown
Chain of CRX (O43186 whole entry): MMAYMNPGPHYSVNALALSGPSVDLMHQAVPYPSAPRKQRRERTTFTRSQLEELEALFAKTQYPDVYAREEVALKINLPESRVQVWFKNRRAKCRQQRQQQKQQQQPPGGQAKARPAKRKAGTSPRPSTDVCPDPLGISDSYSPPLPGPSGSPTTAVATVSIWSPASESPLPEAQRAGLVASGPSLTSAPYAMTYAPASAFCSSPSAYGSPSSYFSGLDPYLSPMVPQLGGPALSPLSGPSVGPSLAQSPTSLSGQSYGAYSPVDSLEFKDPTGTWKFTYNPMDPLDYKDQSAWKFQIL
Summary of the method: as §1

ETV3L = target: T5, ETV3L (Homo sapiens, UniProt Q6ZN32 1-361); details: protein: recombinant; tags: N-terminal GST; dsDNA, one strand shown
T5 sequence: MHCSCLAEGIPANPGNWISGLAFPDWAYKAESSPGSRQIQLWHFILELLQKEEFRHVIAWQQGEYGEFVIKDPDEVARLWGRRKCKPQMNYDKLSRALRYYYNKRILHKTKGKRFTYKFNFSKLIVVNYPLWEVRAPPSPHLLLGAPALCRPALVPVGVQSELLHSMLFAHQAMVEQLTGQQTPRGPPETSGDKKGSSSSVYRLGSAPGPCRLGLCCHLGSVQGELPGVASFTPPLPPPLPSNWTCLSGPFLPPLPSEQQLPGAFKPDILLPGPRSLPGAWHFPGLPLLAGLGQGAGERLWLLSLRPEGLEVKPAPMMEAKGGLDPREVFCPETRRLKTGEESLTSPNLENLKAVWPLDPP
Summary of the method: as §1

ETS2 = target: T6, ETS2 (Homo sapiens, UniProt P15036 1-469); details: protein: recombinant; tags: N-terminal GST; dsDNA, one strand shown
T6 sequence: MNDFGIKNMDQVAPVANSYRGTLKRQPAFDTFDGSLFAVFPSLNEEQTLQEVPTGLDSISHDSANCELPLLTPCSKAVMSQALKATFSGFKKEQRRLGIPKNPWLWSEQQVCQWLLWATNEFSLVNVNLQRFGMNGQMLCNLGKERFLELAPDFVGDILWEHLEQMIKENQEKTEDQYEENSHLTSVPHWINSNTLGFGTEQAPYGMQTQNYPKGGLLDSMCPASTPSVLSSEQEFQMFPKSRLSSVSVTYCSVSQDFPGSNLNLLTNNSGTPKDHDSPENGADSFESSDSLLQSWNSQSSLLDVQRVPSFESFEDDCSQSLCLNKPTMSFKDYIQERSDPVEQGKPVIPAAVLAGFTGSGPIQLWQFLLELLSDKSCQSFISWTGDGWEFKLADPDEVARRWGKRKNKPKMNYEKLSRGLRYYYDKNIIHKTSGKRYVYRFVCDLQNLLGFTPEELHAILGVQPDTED
Summary of the method: as §1

SPDEF = target: T7, SPDEF (Homo sapiens, UniProt O95238 1-335); details: protein: recombinant; tags: N-terminal GST; dsDNA, one strand shown
T7 sequence: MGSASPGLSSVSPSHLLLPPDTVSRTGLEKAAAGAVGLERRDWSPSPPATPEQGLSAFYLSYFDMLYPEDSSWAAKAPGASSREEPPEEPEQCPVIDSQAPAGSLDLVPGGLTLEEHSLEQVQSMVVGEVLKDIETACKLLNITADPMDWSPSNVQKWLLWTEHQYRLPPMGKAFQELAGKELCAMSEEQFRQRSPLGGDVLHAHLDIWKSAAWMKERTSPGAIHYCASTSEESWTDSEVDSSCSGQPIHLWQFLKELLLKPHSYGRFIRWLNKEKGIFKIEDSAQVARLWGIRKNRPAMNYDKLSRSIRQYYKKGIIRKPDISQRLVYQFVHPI
Summary of the method: as §1

ETV6 = ETV6 (Homo sapiens, UniProt P41212 1-452); details: protein: recombinant; tags: N-terminal GST; dsDNA, one strand shown
Chain of ETV6 (P41212 whole entry): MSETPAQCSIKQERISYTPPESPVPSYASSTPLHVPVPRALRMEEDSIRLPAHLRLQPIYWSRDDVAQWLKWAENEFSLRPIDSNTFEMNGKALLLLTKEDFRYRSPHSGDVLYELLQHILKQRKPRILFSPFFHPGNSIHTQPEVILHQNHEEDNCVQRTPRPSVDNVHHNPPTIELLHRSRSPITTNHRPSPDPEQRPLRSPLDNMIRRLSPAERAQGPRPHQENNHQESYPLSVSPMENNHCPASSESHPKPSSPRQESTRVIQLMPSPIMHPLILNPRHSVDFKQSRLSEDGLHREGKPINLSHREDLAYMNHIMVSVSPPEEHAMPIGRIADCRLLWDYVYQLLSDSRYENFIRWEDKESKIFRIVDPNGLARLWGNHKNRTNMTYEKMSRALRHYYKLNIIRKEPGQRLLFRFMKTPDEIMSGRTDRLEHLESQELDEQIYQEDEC
Summary of the method: as §1

GABPA = target: T8, GABPA (Homo sapiens, UniProt Q06546 1-454); details: protein: recombinant; tags: N-terminal GST; dsDNA, one strand shown
T8 sequence: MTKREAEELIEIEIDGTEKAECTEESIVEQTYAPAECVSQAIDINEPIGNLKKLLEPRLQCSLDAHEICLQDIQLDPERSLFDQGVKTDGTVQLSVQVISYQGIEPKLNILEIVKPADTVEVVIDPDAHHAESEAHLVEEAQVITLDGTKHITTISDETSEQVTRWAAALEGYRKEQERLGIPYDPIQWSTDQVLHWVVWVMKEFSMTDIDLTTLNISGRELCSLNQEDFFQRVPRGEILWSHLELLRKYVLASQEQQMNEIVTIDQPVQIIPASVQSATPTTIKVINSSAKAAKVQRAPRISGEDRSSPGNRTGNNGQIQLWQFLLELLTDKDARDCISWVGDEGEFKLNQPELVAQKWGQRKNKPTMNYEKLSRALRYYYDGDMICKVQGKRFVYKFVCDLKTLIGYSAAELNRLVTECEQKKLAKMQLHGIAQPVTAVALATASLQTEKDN
Summary of the method: as §1

Sequence | binding signal (ELK1) | binding signal (EHF) | binding signal (SPI1) | binding signal (ELK3) | binding signal (HSF1) | binding signal (ELF4) | binding signal (ELK4) | binding signal (CRX) | binding signal (ETV3L) | binding signal (ETS2) | binding signal (SPDEF) | binding signal (ETV6) | binding signal (GABPA)
AGATTA | 1.02 fold enrichment (6-mer frequency, TF over GST control) | 1.03 fold enrichment (6-mer frequency, TF over GST control) | 1.01 fold enrichment (6-mer frequency, TF over GST control) | 1.03 fold enrichment (6-mer frequency, TF over GST control) | 2.62 fold enrichment (6-mer frequency, TF over GST control) | 1.05 fold enrichment (6-mer frequency, TF over GST control) | 1.05 fold enrichment (6-mer frequency, TF over GST control) | 4.03 fold enrichment (6-mer frequency, TF over GST control) | 1.02 fold enrichment (6-mer frequency, TF over GST control) | 1 fold enrichment (6-mer frequency, TF over GST control) | 1.05 fold enrichment (6-mer frequency, TF over GST control) | 1.04 fold enrichment (6-mer frequency, TF over GST control) | 
ATCAGA |  |  |  |  | 1.09 fold enrichment (6-mer frequency, TF over GST control) |  | 1.05 fold enrichment (6-mer frequency, TF over GST control) | 1.25 fold enrichment (6-mer frequency, TF over GST control) |  |  |  |  | 1.11 fold enrichment (6-mer frequency, TF over GST control)
